# A selection: hits, their analogues and other compounds. The true share with any hit is near 6%.
# D1 antagonist: Antagonist of Human D 1 Dopamine Receptor: qHTS | HEK293 TREx D1 cells, calcium flux, dopamine EC80; active compounds read low | AID 504652, 2011 | activity change, negative = inhibition, % at 10 µM | D(1A) dopamine receptor (Homo sapiens), P21728 | 3.2% of 360,000 active; in the data active = activity change below about -30%; also: % is scaled to controls: 0 for no effect and ±100 for the full control effect
#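 Using tetracycline-induced force-coupled D1 Hek293 cells and a calcium dye, signals were followed for 180 s after compound, then for 180 s after EC80 dopamine, to detect inhibitors.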
# BCR signal inh: qHTS Assay to Find Inhibitors of Chronic Active B-Cell Receptor Signaling. ABC-DLBCL IkBa-CBG/CBR reporter, luminescence ratio, 4 h. Potency, µM (top dose mostly 46.1 µM), inactives show top-dose activity change, negative = inhibition, usual class: inhibitors. 0.05% of 340,000 active. AID 493014, 2011; active = well fitted inhibition curve with a large enough effect in the signal ratio, with a control signal flat, not every such curve was filed as active; inconclusive = small, poorly fitted or top-dose-only effect, or effect the other way, or a change in a side signal; the % refers to the signal ratio;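 also: potency is read from the fitted curve at half-maximal effect; plate controls were basal doxycycline-induced cells for no effect and cells given 10 µM MG132 for full effect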
#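 Concentration-response series (up to 46 uM) were applied to TMD8 dual-reporter cells for 4 h at 37C with doxycycline. Green/red ratio, after filter-overlap correction, defined %Activity; red signal alone was normalised to basal cells and zero luminescence.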
# DRD3 antagonist: qHTS of D3 Dopamine Receptor Antagonist: qHTS; D(3) dopamine receptor (Homo sapiens), P35462; D3R cells, DiscoveRx beta-arrestin luminescence, antagonist mode; active compounds read low; max response, negative = inhibition, %; 2.5% of 360,000 active; in the data active = max response below about -50%; inconclusive = no clear call, values can overlap the other calls; also: % is scaled to controls: 0 for no effect and ±100 for the full control effect
# Target sequence (P35462 whole entry, looked up): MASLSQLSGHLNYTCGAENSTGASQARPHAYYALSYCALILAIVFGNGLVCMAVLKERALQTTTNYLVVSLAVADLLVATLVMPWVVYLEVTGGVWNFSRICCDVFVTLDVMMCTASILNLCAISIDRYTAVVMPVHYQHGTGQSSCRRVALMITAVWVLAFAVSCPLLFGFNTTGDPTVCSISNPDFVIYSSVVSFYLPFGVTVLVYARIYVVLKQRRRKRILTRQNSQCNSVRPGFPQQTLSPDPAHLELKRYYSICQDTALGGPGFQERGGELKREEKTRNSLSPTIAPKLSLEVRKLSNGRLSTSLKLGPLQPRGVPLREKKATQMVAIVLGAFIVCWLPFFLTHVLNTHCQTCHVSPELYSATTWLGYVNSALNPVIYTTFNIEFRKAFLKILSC
#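 Cells plated overnight at 1500 cells/well, then exposed to library compounds with dopamine controls for 90 minutes at 37 degrees C. DiscoveRx reagent added for 30–60 minutes at room temperature; luminescence read, quantitative HTS format.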
# D1 PAM: Potentiators of Human D1 Dopamine Receptor: qHTS; D(1A) dopamine receptor (Homo sapiens), P21728; HEK293 TREx D1 cells, calcium flux, dopamine EC20 potentiation; potentiation, % at 10 µM; 0.036% of 360,000 active; AID 504651, 2011; in the data active = potentiation above about 30%; also: 0% is about no effect
# D3 ag: qHTS of D3 Dopamine Receptor Agonist: qHTS; D(3) dopamine receptor (Homo sapiens), P35462; D3R DiscoveRx beta-arrestin cells, luminescence, 90 min; max activation, %; 0.58% of 410,000 active; AID 652048, 2013; in the data active = max activation above about 30%; also: 0% is about no effect
#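 Agonist mode: compounds and dopamine controls were applied to plated cells for 90 min at 37 degrees C after an overnight attachment at 1500 cells/well. Luminescent read-out followed 30 - 60 minutes at room temperature with DiscoveRx detection reagent.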
# D1 ag: Allosteric Agonists of the Human D1 Dopamine Receptor: qHTS; HEK293 T-REx D1 cells, calcium flux, agonist mode; activation, % at 2 µM; 1% of 360,000 active; in the data active = activation above about 30%; also: 0% is about no effect
#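 Agonism was scored from calcium flux recorded over 180 s (1 read/s) after pintool compound addition, following a 10-cycle baseline. Cells were inducible force-coupled HEK293 TREx D1, plated overnight at 30 C and loaded with no-wash calcium dye.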
# * marks the source's active call; other numbers are inactive results; ? = inconclusive; · = not tested or not shown.
SMILES,D1 antagonist,BCR signal inh,DRD3 antagonist,D1 PAM,D3 ag,D1 ag
Cc1cc(NC(=O)Nc2nnc(N3CCCCC3)s2)ccc1Br,6,·,·,4,3,-1
CCN1CCCC1CNC(=O)c1cc(S(=O)(=O)CC)ccc1OC (stereo unspecified),·,·,·,·,-24,·
O=C1C(=O)c2c(ccc3ccccc23)-c2ccccc21,·,·,-53*,·,-14,·
CN(C)c1ccc(CNC(=O)c2ccc(Cn3c(SCc4ccccc4)nc4cccnc43)cc2)cc1,1,·,·,-4,-9,1
CCCCN1C(=O)C(CC(=O)NCCc2ccccn2)CC(C(=O)N2CCOCC2)=C1C (stereo unspecified),·,·,-21,·,2,·
CCc1nc2c(OCC(=O)C(C)(C)C)cccn2c1N(C)C(=O)c1ccco1,·,·,1,·,3,·
Cc1ccc(C)c(N2CCN(S(=O)(=O)c3c(C)noc3/C=C/N(C)C)CC2)c1,9,2%,3,-8,3,4
CC(=O)c1ccc(NC(=O)Cn2c3ncccc3c(=O)n2-c2ccc(C)cc2)cc1,21,·,·,0,6,19
COC(=O)c1cc2sc(C)cc2n1Cc1nc(-c2ccc(C)cc2)oc1C,-9,·,·,-1,-1,0
Cc1cccc(N2C(=O)CN=C2Nc2nc(C)cc(C)n2)c1,-32*,0%,21,-3,0,-2
COc1ccc(S(=O)(=O)Cc2ccc(C(=O)NCCc3ccc(S(N)(=O)=O)cc3)o2)cc1,-35*,1%,-30,1,-4,2
Cc1cccc(OCC(O)CN2CCOCC2)c1 (stereo unspecified),4,-1%,-1,-1,-3,3
Cc1ccc(-n2cc(CNCCCn3cccn3)c(-c3cccc(C)c3)n2)cc1,-41*,-6%,-73*,-15,-20,44*
O=C(COC(=O)/C=C/c1ccc(C(F)(F)F)cc1)NC1CC1,-26,8%,-64*,1,-1,9
CCOC(=O)c1c(C)oc2c1c(C(c1ccccc1)N1CCOCC1)c(O)c1ccccc12 (stereo unspecified),-1,?,7,-2,-6,1
CCCCn1c(CN(C)Cc2ccccc2)nc2c1c(=O)n(C)c(=O)n2C,1,?,67,3,10,4
O=C(NC(=S)NCc1nc2ccccc2[nH]1)c1ccccc1F,-24,6%,-63*,-4,-13,2
COc1cccc(N=Cc2c[nH][nH]c2=O)c1,-31*,1%,17,-4,2,1
CC(C)C[C@H]1CNC(=O)C(=O)N1CC1CCN(CC2CCC(C(C)(C)C)CC2)CC1 (stereo partly specified),·,·,-57*,·,-35,·
O=C(COc1ccc(Cl)cc1)N1CCN(C(=O)c2cccs2)CC1,-61*,?,4,-2,8,6
C=Cc1ccc(Cn2c(=O)cc(C)c3c(C)nn(C)c32)cc1,-29,·,·,7,2,51*
COc1ccc(CC(=O)N2CCN(C(=O)c3ccco3)CC2)cc1,7,7%,11,0,0,2
CCc1ccc(CNC(=O)c2ccc(OC)c(OC3CCN(C(C)C)CC3)c2)nc1,-80*,0%,-1,-13,2,0
N#CN=C(c1ccccc1)c1ccccc1,15,-3%,8,-3,2,1
CCOC(=O)N1CCc2c(sc3c2c(=O)n(-c2ccc(CC)cc2)c(=O)n3Cc2cc(C)ccc2C)C1,-29,·,·,-3,6,2
SMILES,D1 antagonist,BCR signal inh,DRD3 antagonist,D1 PAM,D3 ag,D1 ag
COc1cccc(CNC(=O)CCc2cn(Cc3ccccc3Cl)c3ccccc23)c1,-9,·,·,1,4,33*
OC1CC2CCC(C1)N2CCCN1c2ccccc2Sc2ccc(Cl)cc21 (stereo unspecified),·,·,-102*,·,-16,·
COc1ccc(NS(=O)(=O)c2cccc(C(=O)OCC(=O)Nc3cc(C)on3)c2)cc1,-15,-13%,-10,-2,2,9
O=C(NCCc1ccccc1)c1c[nH]c2c(F)cccc2c1=O,-5,?,-50*,-4,-4,1
O=C(Oc1cccc2ccccc12)c1ccco1,-1,-4%,6,6,-5,0
COC(=O)C1CCN(C(=O)Cc2ccc(C)cc2)CC1,-2,7%,0,1,2,2
C/C(=N/NC(=O)c1cc2ccccc2cc1O)C1C(=O)c2ccccc2C1=O,-19,?,-56*,6,0,3
COc1ccc2cc(C[C@@H]3CC[C@@H](CO)O3)ccc2c1,·,?,11,·,-18,·
COc1ccc(CN2CCC(C(=O)Nc3ccc(Oc4cccnc4)cc3)CC2)cc1,-10,?,-26,-5,-8,23
CC(=O)Nc1ccc(NC(=O)c2ccc(S(=O)(=O)N(C)c3ccccc3)cc2)cc1,-10,?,-6,-11,3,5
COc1ccc(CCN2CCC(CN3C(=S)NC[C@@H]3CC(C)C)CC2)cc1OC,·,·,?,·,-40,·
O=C(NC(c1ccc(F)cc1)c1ccc2ccccc2n1)C1CCN(Cc2cccc(C(F)(F)F)c2)CC1 (stereo unspecified),·,·,-81*,·,-14,·
CC(=O)c1c(O)cc(O)cc1CC(=O)O,-58*,-6%,14,-4,6,1
COC(=O)c1cn(C(=O)c2ccc(OC)c(OC)c2)c2ccccc12,-47*,?,15,0,0,3
COc1cccc(CNC(=O)c2ccc(Cl)c(NC3=NC4CS(=O)(=O)CC4S3)c2)c1 (stereo unspecified),-90*,-12%,-3,3,-2,1
COC(=O)c1ccc(CNCC(O)COc2ccc(-c3ccccc3)cc2)cc1 (stereo unspecified),13,-4%,3,7,-14,11
CN(C)c1ccc(-c2ccnc3c2CC(C)(C(=O)Nc2ccccc2)O3)cc1 (stereo unspecified),·,·,8,·,4,·
Cc1c(C(=O)NCc2ccccc2CN2CCCC2)oc2ccc(F)cc12,-32*,0%,-18,·,-15,6
Nc1nc2ccc(Cl)cc2cc1C(=O)NCCCN1CCOCC1,·,·,9,·,7,·

# Compound activity from PubChem.
